The record followed here is PubChem BioAssay (EPA / NIEHS).

“And” between values parts separate entries of the source, which are not always exact repeats. Equal entries are not always repeated. Inconclusive results are not listed. The source made the active and inactive calls. How the source made its calls, unless noted: active means hit-call score of the fitted dose curve at least 0.9, where 1 is the maximum; inactive means score below 0.9.

Read-out in experiment [1]: CD69, CD69 (gene 969)
Nature of the experiment: BSK_SAg_CD69: BioMAP Diversity Plus: SAg Assay for CD69 Biomarker Activity (AID 2283089).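 On AC50: cell surface CD69 protein quantified by ELISA with fluorescence detection.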 The conditions noted are these: primary human HUVEC with PBMC; actives raise or lower the signal. An outline of the steps:
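HUVEC co-cultured with PBMC were dosed with chemical, and CD69 was measured by ELISA with fluorescence read-out 24 h later. Bidirectional curve fitting used DMSO as negative control and activity baseline.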

Read-out in experiment [2]: Monocyte Chemoattractant Protein-1 (MCP1), CCL2 (gene 6347)
As to the kind of experiment: BSK_SAg_MCP1: BioMAP Diversity Plus: SAg Assay for Monocyte Chemoattractant Protein-1 (MCP1) Biomarker Activity (AID 2283090). The conditions noted are these: primary human HUVEC with PBMC; actives raise or lower the signal. An outline of the steps: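 Values derive from bidirectional fitting of ELISA-measured MCP1 against DMSO controls. Readings were taken 24 h after dosing human vascular endothelial cells co-cultured with peripheral blood mononuclear cells under superantigen stimulation.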

Read-out in experiment [3]: E-selectin (Homo sapiens) (UniProt P16581)
As to the kind of experiment: BSK_SAg_Eselectin: BioMAP Diversity Plus: SAg Assay for Eselectin Biomarker Activity (AID 2283091). Conditions: primary human HUVEC with PBMC; actives raise or lower the signal. The method in brief: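 Cell-surface E-selectin is read by ELISA at 24 h in the SAg co-culture of HUVEC and PBMC. Curves are fitted in both directions relative to DMSO. Parallel SRB total-protein staining tracks overt toxicity.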

Read-out in experiment [4]: Monokine induced gamma interferon (MIG), CXCL9 (gene 4283)
Nature of the experiment: BSK_SAg_MIG: BioMAP Diversity Plus: SAg Assay for Monokine induced gamma interferon (MIG) Biomarker Activity (AID 2283092). Conditions: primary human HUVEC with PBMC; actives raise or lower the signal. An outline of the steps:
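HUVEC plus human PBMC co-culture, chemicals dosed and MIG (CXCL9) quantified by ELISA at 24 h. Bidirectional curve fitting against DMSO as negative control and baseline, so both gain and loss of signal count as activity.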

Experiment [5] can be described thus: BSK_SAg_PBMCCytotoxicity: PBMC Cytotoxicity Assessment in the BioMAP Diversity Plus: SAg Assay (AID 2283093).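 Further: PBMC viability measured as Alamar Blue reduction fluorescence at 546/580 nm; fitted both ways against DMSO so a hit may be loss or gain of signal.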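 On AC50: PBMC superantigen activated with SEB plus TSST-1 one hour after compound addition.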 Conditions: primary human HUVEC with PBMC. The method in brief:
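Alamar Blue reduction (6 h, ex/em 546/580 nm) read after 90 h culture of PBMC pre-dosed 1 h then stimulated with SEB plus TSST-1, 20 ng/mL each. Gain or loss of signal fitted relative to DMSO.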

Read-out in experiment [6]: Interleukin-8 (IL8), CXCL8 (gene 3576)
As to the kind of experiment: BSK_SAg_IL8: BioMAP Diversity Plus: SAg Assay for Interleukin-8 (IL8) Biomarker Activity (AID 2283094). Conditions: primary human HUVEC with PBMC; actives raise or lower the signal. The method in brief: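 Primary human endothelial cells with PBMC, exposed 24 h; IL-8 determined by ELISA, analysed bidirectionally relative to DMSO.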

A short description of experiment [7]: BSK_SAg_Proliferation: Cell Proliferation Assessment in the BioMAP Diversity Plus: SAg Assay (AID 2283095).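 Further: relative cell number as total protein by SRB absorbance in sub-confluent culture.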 Conditions: primary human HUVEC with PBMC. An outline of the steps:
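A human primary co-culture of umbilical vein endothelium and blood mononuclear cells receives compound; relative cell number is quantified at 96 h by SRB staining and 560 nm absorbance, with DMSO-referenced bidirectional curve fitting.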

Experiment [8] in a line: BSK_SAg_SRB: Viability Assessment in the BioMAP Diversity Plus: SAg Assay (AID 2283096).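 Further: cells read one day after compound addition; hits may be either gain or loss of signal compared with DMSO.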 The conditions noted are these: primary human HUVEC with PBMC. The method in brief: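 SRB absorbance at 560 nm served as the viability read-out. Cells (HUVEC plus peripheral blood mononuclear cells) were TCA-fixed and stained 24 h post-dosing; activity fitted in both directions against DMSO controls.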

Experiment [9] concerns the target human CYP2C9, CYP2C9 (gene 1559) (UniProt P11712). Nature of the experiment: NVS_ADME_hCYP2C9: NovaScreen (NVS) CYP450-related Enzyme Activity (ADME) Assay for human CYP2C9 (AID 2283108; active means hit-call score of the fitted dose curve at least 0.9, where 1 is the maximum). The method in brief: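 Fluorescence readout of CYP2C9 activity (SF9-expressed human enzyme) at 0.75 h. The primary screen used 10 uM in duplicate, with concentration-response follow-up for actives; acetonitrile was the negative control.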

Experiment [10] has as its target human CYP2B6, CYP2B6 (gene 1555) (UniProt P20813). As to the kind of experiment: NVS_ADME_hCYP2B6: NovaScreen (NVS) CYP450-related Enzyme Activity (ADME) Assay for human CYP2B6 (AID 2283101; active means hit-call score of the fitted dose curve at least 0.9, where 1 is the maximum). An outline of the steps: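 Recombinant human CYP2B6 with fluorogenic substrate, read by fluorescence intensity 1 h after dosing. Primary screen in duplicate at 10 uM, actives followed in concentration series; signal loss relative to acetonitrile control.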

Experiment [11] deals with human CYP2D6, CYP2D6 (gene 1565) (UniProt P10635). Nature of the experiment: NVS_ADME_hCYP2D6: NovaScreen (NVS) CYP450-related Enzyme Activity (ADME) Assay for human CYP2D6 (AID 2283107; active means hit-call score of the fitted dose curve at least 0.9, where 1 is the maximum). An outline of the steps: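 Fluorescence readout of recombinant CYP2D6 (insect-cell derived) activity after 1 h incubation with test chemical. Acetonitrile served as baseline, loss-of-signal direction. Single-concentration duplicate screening at 10 uM preceded concentration-response retesting.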
Sequence of human CYP2D6, CYP2D6 (gene 1565) (P10635 whole entry, looked up): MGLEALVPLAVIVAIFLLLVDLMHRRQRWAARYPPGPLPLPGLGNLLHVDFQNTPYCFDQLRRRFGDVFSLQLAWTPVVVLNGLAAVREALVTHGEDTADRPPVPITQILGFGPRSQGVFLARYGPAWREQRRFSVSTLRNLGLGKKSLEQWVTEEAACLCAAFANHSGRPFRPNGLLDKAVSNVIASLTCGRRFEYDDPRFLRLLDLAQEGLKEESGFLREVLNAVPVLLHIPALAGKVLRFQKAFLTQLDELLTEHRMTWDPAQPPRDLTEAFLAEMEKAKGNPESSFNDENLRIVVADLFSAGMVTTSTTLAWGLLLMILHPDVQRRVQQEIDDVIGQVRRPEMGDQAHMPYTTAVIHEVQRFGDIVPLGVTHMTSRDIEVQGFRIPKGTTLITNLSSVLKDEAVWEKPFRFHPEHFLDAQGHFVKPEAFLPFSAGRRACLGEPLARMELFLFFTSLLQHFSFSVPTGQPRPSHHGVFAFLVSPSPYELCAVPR

Experiment [12] deals with human CYP2A6, CYP2A6 (gene 1548) (UniProt P11509). Nature of the experiment: NVS_ADME_hCYP2A6: NovaScreen (NVS) CYP450-related Enzyme Activity (ADME) Assay for human CYP2A6 (AID 2283099; active means hit-call score of the fitted dose curve at least 0.9, where 1 is the maximum). An outline of the steps:
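Compounds screened at 10 uM (duplicate) and, if active, titrated to a 20 uM top concentration against insect-cell-expressed CYP2A6. Loss of fluorescent product signal after 0.5 h, relative to acetonitrile baseline, indicates inhibition.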

Experiment [13] has as its target human CYP19A1, CYP19A1 (gene 1588) (UniProt P11511). As to the kind of experiment: NVS_ADME_hCYP19A1: NovaScreen (NVS) CYP450-related Enzyme Activity (ADME) Assay for human CYP19A1 (AID 2283098; active means hit-call score of the fitted dose curve at least 0.9, where 1 is the maximum). An outline of the steps:
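Primary testing was in duplicate at a single 10 uM concentration, with actives followed up in concentration-response series. Fluorescence read-out of recombinant enzyme activity at 0.5 h, cell-free. Acetonitrile was the negative-control baseline.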

Experiment [14] deals with human CYP1A2, CYP1A2 (gene 1544) (UniProt P05177). Nature of the experiment: NVS_ADME_hCYP1A2: NovaScreen (NVS) CYP450-related Enzyme Activity (ADME) Assay for human CYP1A2 (AID 2283102; active means hit-call score of the fitted dose curve at least 0.9, where 1 is the maximum;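 further: fluorescence from turnover of a fluorogenic substrate by recombinant insect-cell CYP1A2; potency for inhibition since loss of fluorescence marks reduced CYP1A2 activity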). An outline of the steps: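 Enzyme activity of insect-cell-expressed human CYP1A2 measured by fluorescence 0.5 h after compound addition, relative to acetonitrile. Compounds first tested in duplicate at 10 uM, actives followed up in concentration series.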
Sequence of human CYP1A2, CYP1A2 (gene 1544) (P05177 whole entry, looked up): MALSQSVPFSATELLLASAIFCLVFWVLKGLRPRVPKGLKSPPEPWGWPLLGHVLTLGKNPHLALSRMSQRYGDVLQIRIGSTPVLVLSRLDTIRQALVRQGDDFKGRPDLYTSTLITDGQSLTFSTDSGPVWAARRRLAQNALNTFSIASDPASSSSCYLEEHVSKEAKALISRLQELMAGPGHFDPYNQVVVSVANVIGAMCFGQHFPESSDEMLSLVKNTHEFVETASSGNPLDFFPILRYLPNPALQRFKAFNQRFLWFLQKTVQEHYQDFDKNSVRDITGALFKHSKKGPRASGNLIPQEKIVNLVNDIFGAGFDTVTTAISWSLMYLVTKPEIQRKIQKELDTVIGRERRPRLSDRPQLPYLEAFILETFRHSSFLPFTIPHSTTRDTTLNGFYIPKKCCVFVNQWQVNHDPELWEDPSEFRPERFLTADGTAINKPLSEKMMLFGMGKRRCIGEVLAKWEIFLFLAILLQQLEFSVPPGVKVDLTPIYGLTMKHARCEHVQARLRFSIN

The target in experiment [15] is Cytochrome P450 2C18 (Homo sapiens) (UniProt P33260). As to the kind of experiment: NVS_ADME_hCYP2C18: NovaScreen (NVS) CYP450-related Enzyme Activity (ADME) Assay for human CYP2C18 (AID 2283103). An outline of the steps: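 Enzyme activity measured by fluorescence 0.5 h after compound addition, using recombinant CYP2C18 and a specific substrate. Actives from duplicate 10 uM screening were retested in concentration series (top 20 uM); acetonitrile served as negative baseline.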
Sequence of Cytochrome P450 2C18 (Homo sapiens) (P33260 whole entry, looked up): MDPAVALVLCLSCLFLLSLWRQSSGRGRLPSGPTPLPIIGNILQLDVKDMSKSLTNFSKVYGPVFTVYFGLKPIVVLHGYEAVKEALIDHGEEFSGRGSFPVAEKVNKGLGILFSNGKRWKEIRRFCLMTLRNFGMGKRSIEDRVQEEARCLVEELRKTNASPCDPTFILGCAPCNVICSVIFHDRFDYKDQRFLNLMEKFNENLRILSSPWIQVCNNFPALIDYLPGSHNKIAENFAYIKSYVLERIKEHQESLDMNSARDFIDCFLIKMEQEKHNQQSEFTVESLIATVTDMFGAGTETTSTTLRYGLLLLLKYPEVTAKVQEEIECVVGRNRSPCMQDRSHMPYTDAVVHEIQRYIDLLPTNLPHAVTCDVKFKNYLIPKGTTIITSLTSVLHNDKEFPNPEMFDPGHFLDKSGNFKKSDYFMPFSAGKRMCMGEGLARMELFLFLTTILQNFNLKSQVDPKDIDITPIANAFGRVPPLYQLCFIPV

Experiment [16] addresses human CYP2J2, CYP2J2 (gene 1573) (UniProt P51589). Nature of the experiment: NVS_ADME_hCYP2J2: NovaScreen (NVS) CYP450-related Enzyme Activity (ADME) Assay for human CYP2J2 (AID 2283106; active means hit-call score of the fitted dose curve at least 0.9, where 1 is the maximum). The method in brief: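 Chemicals were first tested at 10 uM in duplicate, and hits meeting criteria such as 30% inhibition were run in singleton concentration series with a 20 uM top concentration. Enzyme activity of recombinant CYP2J2 was measured by fluorescence after 1 h, relative to acetonitrile.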

Sequence of E-selectin (Homo sapiens) (P16581 whole entry, looked up): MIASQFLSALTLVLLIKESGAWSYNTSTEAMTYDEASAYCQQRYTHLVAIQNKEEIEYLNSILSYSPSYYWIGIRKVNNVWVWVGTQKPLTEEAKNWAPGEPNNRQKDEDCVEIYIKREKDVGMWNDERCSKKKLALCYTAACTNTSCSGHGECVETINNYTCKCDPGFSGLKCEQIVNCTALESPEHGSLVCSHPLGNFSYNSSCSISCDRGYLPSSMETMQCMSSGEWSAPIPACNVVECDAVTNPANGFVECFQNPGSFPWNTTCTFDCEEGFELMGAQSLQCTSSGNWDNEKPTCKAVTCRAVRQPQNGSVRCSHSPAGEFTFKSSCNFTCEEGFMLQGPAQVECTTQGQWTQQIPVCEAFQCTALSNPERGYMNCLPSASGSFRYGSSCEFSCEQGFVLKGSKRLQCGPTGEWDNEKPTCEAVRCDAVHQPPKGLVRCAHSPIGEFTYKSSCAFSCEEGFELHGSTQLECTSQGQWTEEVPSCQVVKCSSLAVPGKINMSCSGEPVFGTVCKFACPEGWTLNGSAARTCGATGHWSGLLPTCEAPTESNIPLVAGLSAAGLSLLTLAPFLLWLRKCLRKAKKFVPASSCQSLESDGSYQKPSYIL
Sequence of human CYP2C9, CYP2C9 (gene 1559) (P11712 whole entry, looked up): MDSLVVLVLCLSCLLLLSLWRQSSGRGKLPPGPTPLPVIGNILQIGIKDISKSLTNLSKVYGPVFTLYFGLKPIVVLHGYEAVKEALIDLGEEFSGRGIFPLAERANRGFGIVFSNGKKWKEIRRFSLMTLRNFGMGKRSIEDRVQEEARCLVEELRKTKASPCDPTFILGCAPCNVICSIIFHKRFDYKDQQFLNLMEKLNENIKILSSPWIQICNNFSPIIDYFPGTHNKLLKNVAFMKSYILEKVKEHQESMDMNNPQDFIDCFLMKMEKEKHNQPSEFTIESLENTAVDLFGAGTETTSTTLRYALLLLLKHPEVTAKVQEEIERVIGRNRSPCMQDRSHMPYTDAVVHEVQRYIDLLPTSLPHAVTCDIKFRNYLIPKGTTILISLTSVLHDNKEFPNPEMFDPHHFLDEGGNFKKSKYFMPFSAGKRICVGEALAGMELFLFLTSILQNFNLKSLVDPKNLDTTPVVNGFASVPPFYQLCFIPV
Sequence of human CYP19A1, CYP19A1 (gene 1588) (P11511 whole entry, looked up): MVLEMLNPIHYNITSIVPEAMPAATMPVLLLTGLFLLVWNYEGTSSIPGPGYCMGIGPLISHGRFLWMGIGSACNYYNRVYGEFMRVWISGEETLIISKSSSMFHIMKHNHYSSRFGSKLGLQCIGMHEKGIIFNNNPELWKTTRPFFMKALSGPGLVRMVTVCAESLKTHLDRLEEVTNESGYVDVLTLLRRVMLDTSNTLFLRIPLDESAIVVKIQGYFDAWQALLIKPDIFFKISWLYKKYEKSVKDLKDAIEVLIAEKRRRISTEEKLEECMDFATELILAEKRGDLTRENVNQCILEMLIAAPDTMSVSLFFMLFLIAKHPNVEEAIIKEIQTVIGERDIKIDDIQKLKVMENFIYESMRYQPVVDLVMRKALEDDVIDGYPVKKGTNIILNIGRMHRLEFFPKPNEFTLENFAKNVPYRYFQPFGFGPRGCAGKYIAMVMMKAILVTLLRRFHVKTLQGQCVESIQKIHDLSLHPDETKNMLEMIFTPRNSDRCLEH
Sequence of human CYP2J2, CYP2J2 (gene 1573) (P51589 whole entry, looked up): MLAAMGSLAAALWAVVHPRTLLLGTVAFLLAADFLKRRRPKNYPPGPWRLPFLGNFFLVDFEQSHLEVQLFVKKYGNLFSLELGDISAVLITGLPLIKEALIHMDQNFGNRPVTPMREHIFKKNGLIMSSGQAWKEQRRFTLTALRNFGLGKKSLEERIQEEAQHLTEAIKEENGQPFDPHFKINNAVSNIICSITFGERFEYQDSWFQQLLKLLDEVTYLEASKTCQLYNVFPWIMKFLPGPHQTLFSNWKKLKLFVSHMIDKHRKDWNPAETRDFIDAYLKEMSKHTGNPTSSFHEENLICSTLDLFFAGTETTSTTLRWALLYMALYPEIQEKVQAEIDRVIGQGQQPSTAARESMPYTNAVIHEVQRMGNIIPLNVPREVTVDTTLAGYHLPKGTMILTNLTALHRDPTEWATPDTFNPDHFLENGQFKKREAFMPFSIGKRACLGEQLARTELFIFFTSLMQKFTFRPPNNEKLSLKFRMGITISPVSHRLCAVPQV
Sequence of human CYP2B6, CYP2B6 (gene 1555) (P20813 whole entry, looked up): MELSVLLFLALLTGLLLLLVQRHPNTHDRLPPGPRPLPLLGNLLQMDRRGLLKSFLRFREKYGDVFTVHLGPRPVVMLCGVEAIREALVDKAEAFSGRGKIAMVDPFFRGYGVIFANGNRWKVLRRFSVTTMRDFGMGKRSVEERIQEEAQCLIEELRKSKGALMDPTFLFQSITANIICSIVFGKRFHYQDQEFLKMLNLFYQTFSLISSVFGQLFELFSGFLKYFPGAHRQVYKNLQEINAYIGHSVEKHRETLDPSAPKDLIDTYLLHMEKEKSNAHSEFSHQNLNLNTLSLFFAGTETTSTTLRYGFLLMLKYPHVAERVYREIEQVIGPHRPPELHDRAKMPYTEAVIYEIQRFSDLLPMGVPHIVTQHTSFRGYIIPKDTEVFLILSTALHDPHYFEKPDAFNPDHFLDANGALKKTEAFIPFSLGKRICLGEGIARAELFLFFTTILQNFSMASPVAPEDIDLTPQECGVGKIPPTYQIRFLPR
Sequence of human CYP2A6, CYP2A6 (gene 1548) (P11509 whole entry, looked up): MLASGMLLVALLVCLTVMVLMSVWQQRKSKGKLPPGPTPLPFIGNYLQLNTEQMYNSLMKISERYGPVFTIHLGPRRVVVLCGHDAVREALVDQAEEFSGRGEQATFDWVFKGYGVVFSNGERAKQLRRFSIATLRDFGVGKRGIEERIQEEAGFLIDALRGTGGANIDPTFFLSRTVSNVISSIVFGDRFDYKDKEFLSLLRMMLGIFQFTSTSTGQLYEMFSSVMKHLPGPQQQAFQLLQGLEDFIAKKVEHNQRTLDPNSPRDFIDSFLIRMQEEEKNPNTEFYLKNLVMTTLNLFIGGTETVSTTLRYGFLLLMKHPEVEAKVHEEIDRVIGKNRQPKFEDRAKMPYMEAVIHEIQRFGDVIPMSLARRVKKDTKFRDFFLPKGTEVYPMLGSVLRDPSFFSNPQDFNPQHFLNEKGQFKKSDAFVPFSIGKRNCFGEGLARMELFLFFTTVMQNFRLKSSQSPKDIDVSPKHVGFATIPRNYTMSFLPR

For `CCOP(=S)(OCC)Oc1ccc(S(C)=O)cc1` (stereo not drawn), the outcome in experiment [1], in [2], in experiment [3], in [4], in experiment [5] and in [6] was inactive. Moreover, the outcome in [7] and in [8] was inactive. In addition, the AC50 in experiment [9] was 3.31 µM (active).
In the case of `O=S(=O)(c1ccc(Cl)cc1)c1ccc(Cl)cc1`, the outcome in [1], in experiment [2], in experiment [3], in experiment [4], in experiment [5] and in experiment [6] was inactive. The outcome in experiment [7] and in experiment [8] was inactive. Moreover, the concentration at half-maximal activity (AC50) in experiment [10] was 2.89 µM (active).
Consider `C[C@@H]1C[C@@H]([C@H](O)CC2CC(=O)NC(=O)C2)C(=O)[C@@H](C)C1`, for which the AC50 in [1] is 6.63 µM (active); in [2], 7.88 µM (active); in experiment [3], 0.585 µM (active); in experiment [4], 13 µM (active); in [5], 4.6 µM (active); in experiment [6], 1.4 µM (active). Moreover, the results for the half-maximal activity concentration (AC50) in experiment [7] and in [8] were 3.82 µM (active) and 7.07 µM (active), respectively.
Take `CCC(=O)C(CC(C)N(C)C)(c1ccccc1)c1ccccc1` (stereo not drawn): the result in experiment [1], in experiment [2], in experiment [3], in experiment [4], in experiment [5] and in experiment [6] was inactive. In addition, the outcome in experiment [7] and in experiment [8] was inactive. The AC50 in experiment [11] is 1.23 µM (active).
On to `COP(=S)(OC)Oc1ccc(S(=O)(=O)N(C)C)cc1`, for which the outcome in experiment [1], in experiment [2], in [3], in experiment [4], in experiment [5] and in experiment [6] was inactive. The result in experiment [7] and in experiment [8] was inactive. Moreover, the AC50 in experiment [9] was 0.0779 µM (active).
For `O=[N+]([O-])c1ccc(O)c([N+](=O)[O-])c1`, the outcome in experiment [1], in [2], in experiment [3], in [4], in experiment [5] and in experiment [6] was inactive. The result in [7], in experiment [8] and in experiment [12] was inactive.
For the compound `OCc1ccco1`, the outcome in experiment [1], in experiment [2], in experiment [3], in [4], in experiment [5] and in [6] was inactive. Moreover, the outcome in experiment [8] and in [13] was inactive. The AC50 in experiment [7] is 26.7 µM (active).
As for `COP(=S)(OC)Oc1ccc(Sc2ccc(OP(=S)(OC)OC)cc2)cc1`, the AC50 in experiment [1] is 13.6 µM (active); in experiment [2] it was 26.9 µM (active); in [3], 30.4 µM (active); in experiment [6] it was 9.59 µM (active); in [7], 28.8 µM (active); in [14], 7.61 µM (active). The AC50 is 5.83 µM (active) in experiment [15]; 3.3 µM (active) in experiment [16]; 505 nM (active) and 5.52 µM (active) in experiment [9]. Further, the outcome in experiment [4], in experiment [5] and in experiment [8] was inactive.
As to `CC(=O)C=C(C)C`, the compound was classed as inactive in [13].
In the case of `ClCC(Cl)CCl`, the outcome in [1], in experiment [2], in experiment [3], in experiment [4], in experiment [5] and in experiment [6] was inactive. Moreover, the outcome in experiment [7] and in experiment [8] was inactive.
